Bioassay records from PubChem.
A selection: hits, their analogues and other compounds. The true share with any hit is near 14%.
Pf growth 48h: P. falciparum growth inhibition at 48 hours (one generation) | AID 504832 | Potency, µM (titrated, usually from 28.7 µM), most hits filed as inhibitors | P. falciparum luciferase growth in erythrocytes, 48 h | actives 5.9% (n = 310,000)
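Compounds are pin-transferred into medium, infected erythrocytes (2% hematocrit, 0.1% parasitemia final) are added, and plates sit one parasite generation at 37 C in 5% CO2. Detection reagent is then added and luminescence measured.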
LASV entry inh: blocks Lassa virus binding to or entry into cells; Lassa virus pseudotype entry inhibition, cell reporter; Potency, µM (series often up to 37.9 µM), most hits filed as inhibitors; actives 1.2% (n = 300,000); calls by dose curve; tested in HEK293 cells; note: nearly all actives have a fitted effect of over 50% in size
Marburg entry inh: Marburg virus entry inhibition; Marburg virus pseudotyped entry inhibition, cell reporter; Potency, µM (doses to about 37.8 µM), most hits filed as inhibitors; actives 1.8% (n = 300,000); AID 540276; calls by dose curve; tested in HEK293 cells
Pf growth 96h: inhibits malaria parasite growth, 96 h; P. falciparum luciferase reporter growth, 96 h; Potency, µM (doses to about 28.7 µM), most hits filed as inhibitors; actives 6.9% (n = 320,000); AID 504834
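P. falciparum expressing integrated firefly luciferase grown in erythrocytes (2% hematocrit, 0.05% parasitemia final) with compounds for 96 hours at 37 C, 5% CO2. Growth inhibition read as loss of luminescence after adding luciferase detection reagent.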
HCV inhibitor: HCV inhibition; Potency, µM (highest dose often 41.8 µM), actives largely listed as inhibitors; actives 3.4% (n = 340,000); Huh7.5.1 HCVcc-Cre infection, luciferase reporter, 44 h; AID 651820
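Infectious HCV cell culture screen: compound-treated cells (1,000/well, pre-plated 4 h) are infected with HCVcc-Cre at roughly 0.5 moi and grown 44 h. Infection is quantified by luciferase signal after 15 min substrate incubation at room temperature.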
HCMV inh: human cytomegalovirus inhibition. actives 4.5% (n = 410,000). activity change, negative = inhibition, % at 57.5 µM. HFF cells, HCMV-luciferase reporter, 72 h; active compounds read low; in the data active = activity change below about -60%; inconclusive = no clear call, values can overlap the other calls; inactive = above about -39%
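Two compound doses tested in HFFs infected with HCMV-luciferase, MOI 1 PFU/cell, 72 h at 37C. Lysate luminescence read with OneGlo; data normalized against buffer-only and 10uM Salinomycin inhibitor controls.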
A number is an active result; – = inactive; ? = inconclusive; · = not tested or not shown; [ ] = dose if it differs, or a comment. Unless noted, calls come from the whole dose curve; as a rule, active = well fitted inhibition curve with a large enough effect; inconclusive = small, poorly fitted or top-dose-only effect, or another doubt; inactive = no such curve, though single readings can be large or run the other way.

SMILES	Pf growth 48h	LASV entry inh	Marburg entry inh	Pf growth 96h	HCV inhibitor	HCMV inh
CCCCCCNC(=O)O[C@H]1Cn2c(=O)n(CCCCCC)c(=O)n2[C@@H]2CN(S(=O)(=O)c3ccc(C)cc3)C[C@]12O	·	·	·	·	·	-102.6
CC(C)C[C@H](NC(=O)NCc1ccccc1Cl)C(=O)O	–	–	–	0.93µM	–	–
COc1ccc2[nH]c(C(=O)N(C)Cc3ccccc3)c(C)c2c1	·	·	·	–	–	–
CCOc1ccccc1NC(=O)Cn1c(=O)n(Cc2ccc(C(=O)NCCCOC)cc2)c(=O)c2ccccc21	·	–	–	·	·	–
CCC1CN(C(=O)N2CCC(C(=O)N(C)Cc3ccccc3)CC2)c2ccccc2O1 (stereo not drawn)	·	?	·	·	·	–
CCOc1ccccc1NC(=O)NNC(=O)c1ccc2ccccc2c1	–	?	?	–	–	–
CCC(CO)Oc1cc(NCc2ccccc2Cl)c2ncn(C(C)C)c2c1 (stereo not drawn)	3.3µM	·	·	?	2.2µM	–
Cc1ccc(Oc2ccc(Cl)cc2NC(=O)c2ccc(F)cc2F)cc1	5.2µM	–	–	10µM	–	–
COc1ccc(OCc2nnc(SCc3ccc(C(=O)O)cc3)o2)cc1	–	–	–	–	–	–
O=C(NC(c1ccc(Cl)cc1)c1c(O)ccc2ccccc12)c1ccccc1 (stereo not drawn)	11.7µM	?	?	–	?	-100.9
CC1=C(C(=O)N(C(C)C)C(C)C)CC(CC(=O)NC2CCCC2)C(=O)N1CCC1=CCCCC1 (stereo not drawn)	·	·	·	·	·	–
CCOc1ccccc1N(C)C(=O)c1cc2c(=O)n(CC)c3ccccc3c2s1	?	·	·	?	2µM	–
CCc1cccc(CC)c1N(COC)C(=O)Cn1c(C)nc2ccccc21	·	–	·	·	·	-65
CC(=O)NCCSc1ccc(S(=O)(=O)N2CCCC2)cn1	?	·	·	–	?	–
CC(=O)c1cccc(NC(=O)c2noc3c2CC(C)CC3)c1 (stereo not drawn)	·	–	·	·	·	–
COc1ccc(OC)c(CCNC(=O)C(C)n2nc(C)c3c(C)n(-c4ccccc4)nc3c2=O)c1 (stereo not drawn)	–	–	?	12µM	?	–
CC[N+](CC)(CC#CCO)CC#Cc1ccccc1	?	–	–	10.4µM	–	–
CCC(=O)NC(c1cccs1)c1cc(Br)c2cccnc2c1O (stereo not drawn)	0.928µM	·	·	2.94µM	·	·
CC1(C(=O)NCc2ccccc2Br)CCN1C(=O)Cc1ccc(-c2ccccc2)cc1 (stereo not drawn)	·	·	·	·	·	–
Cc1nn(C(=O)c2ccco2)c(C)c1Br	·	–	–	·	–	–
C/C(=N\NC(=O)c1ccccc1)c1ccc(NC(=O)C(F)(F)F)cc1	·	·	–	·	·	·
CCOC(=O)c1sc(NC(=O)CSc2nnc(C)s2)c(C(=O)OCC)c1C	9.3µM	–	–	?	?	–
CSc1nc2sc3c(c2c(=O)n1C)CCC3	–	·	·	–	?	–
Cc1ccc(O)c(Cn2nnc3ccccc32)c1	10µM	·	·	?	?	–
Cc1ccc(NC(=O)Nn2cnnc2)cc1Cl	–	–	–	?	–	–
SMILES	Pf growth 48h	LASV entry inh	Marburg entry inh	Pf growth 96h	HCV inhibitor	HCMV inh
c1ccc(Cn2nnc3ccccc32)cc1	–	–	–	?	–	–
O=c1c2ccccc2nc2n1CCCCC2	–	–	–	?	–	–
COc1ccc(S(=O)(=O)N2CCN(CC(=O)Nc3cc(C(F)(F)F)ccc3Cl)CC2)cc1	4.65µM	?	?	–	–	·
COc1ccc(CN(C(=O)Nc2cc(C)ccc2C)C2CCN(C(C)=O)CC2)cc1	·	–	·	·	·	–
O=C1c2nccnc2C(=O)N1c1ccc(C(F)(F)F)cc1	–	·	–	–	–	–
CSc1c(CC(=O)NCCCO)n(Cc2ccccc2)c2ccccc12	–	·	·	9.3µM	–	–
COc1ccc(OCC(O)Cn2c(=N)n(CCN3CCCCC3)c3ccccc32)cc1 (stereo not drawn)	4.65µM	?	?	?	?	–
Nc1ccccc1C(=O)OCCOc1ccccc1	–	?	10µM	·	–	–
CC[N+]12CCC(CC1)C(C(O)(c1ccccc1)c1ccccc1)C2 (stereo not drawn)	?	·	·	?	–	–
COc1ccc(NC(C)=[N+](C)CCNS(=O)(=O)c2ccc(Cl)cc2)cc1	–	·	·	–	–	–
CCOC(=O)c1c(NC(=O)CSc2nc3ccccc3s2)sc(C(C)=O)c1C	–	?	?	–	?	–
Oc1ccccc1C1CCCCC1c1ccccc1 (stereo not drawn)	7.4µM	–	–	?	–	-68
Cc1ccccc1NC(=O)CSc1nnc(Cc2ccccc2)o1	–	–	–	–	–	–
COc1ccc(-c2cc(C(F)(F)F)nc(SCCC(=O)Nc3cc(C)ccc3O)n2)cc1	·	–	?	·	·	?
Cc1ccc(Cl)cc1Nc1nc(-c2sc(NC(=O)c3ccccc3)nc2C)cs1	2.1µM	·	–	2.6µM	·	·
CCC1CN(C(=O)N2CCC(C(=O)NCc3ccco3)CC2)c2ccccc2O1 (stereo not drawn)	–	–	·	12µM	–	–
Cc1cccc2cc(C#N)c(NCCNS(=O)(=O)c3ccc4c(c3)OCCO4)nc12	–	–	?	5.22µM	?	–
COc1ccccc1N1CCN(Cc2ccc(O)c3ncccc23)CC1	2.6µM	10µM	?	·	3.5µM	-91
N#Cc1ccc(NC(=O)c2cc(-c3cccc(Cl)c3)on2)cc1	·	–	?	·	·	–
Cc1ccc(NC(=O)C2CC(=O)N(Cc3ccccc3)C2)cc1S(=O)(=O)N1CCCCCC1 (stereo not drawn)	?	?	?	11.7µM	8.91µM	-77.2
O=C(CCS(=O)(=O)c1nc(-c2cccs2)cc(C(F)(F)F)n1)Nc1ccc(Br)cc1	·	–	?	·	·	-98
N=c1n(CCN2CCOCC2)c2ccccc2n1CC(=O)c1cccc([N+](=O)[O-])c1	?	?	–	?	–	–
C/C(=N\Nc1nc2ccccc2s1)c1ccc2c(c1)OCO2	–	?	–	–	?	–
COC(=O)C(NC(=O)OCc1ccccc1)(c1ccc(Br)cc1)C(Nc1ccccc1)c1ccccc1 (stereo not drawn)	·	·	·	·	·	–
CC(NO)/C(=N\O)c1cccs1 (stereo not drawn)	·	–	–	–	–	–
O=C(CN1c2ccccc2S(=O)(=O)c2ccccc21)Nc1ccccc1Cl	·	?	·	·	·	–
